Experimental data reported in PubChem BioAssay (NCATS).
Records with an inconclusive call do not appear. Active and inactive are the calls of the source. The call rests on the fitted dose curve; in most records, active means well fitted curve in either direction with a large enough effect (not every such curve was filed as active); inconclusive means small, poorly fitted or top-dose-only effect, or another doubt; inactive means flat fitted curve, though single readings scatter.

Experiment: NFAT Signaling Pathway (AID 444);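 further: carbachol stimulus at about its EC50 of 1 µM final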
Details: Jurkat NFAT-bla M1, carbachol, beta-lactamase ratio, 5 h; at 17.2 µM (top of the series) unless noted
Outline: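 Jurkat cells with NFAT-driven β-lactamase reporter and co-expressed M1 receptor, stimulated with carbachol (final 1 uM, ~EC50), compound titration, 5 h at 37 °C. CCF4 loaded 1 h at RT; 460/530 nm ratio gave %activity and AC50.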
On the % scale 0 is the no-effect control and ±100 the full control effect.

Activity change, negative = inhibition, active:
CCOC(=O)CSC1=C(C#N)C(=O)NC(c2ccc(OC)c(OC)c2)S1 (centres undefined) -123%, CCCCCCCCCCCCCCCCCC(=O)NC[C@@H](COP(=O)([O-])OCC[N+](C)(C)C)OCC 28.6% [at 38 µM], COC(=O)/C(=C1/Oc2cc(C)oc(=O)c2S1)C(F)(F)F -131%, CC(=O)Oc1oc(-c2ccccc2)nc1/C=N/c1ccccn1 -130%

Activity change, negative = inhibition, inactive:
CN(C)CCOC(=O)Cc1ccc(Cl)cc1 -7.05%, CN(C)CCCO[C@H]1[C@H]([C@H](O)CO)O[C@H]2OC(C)(C)O[C@@H]21 5.42% [at 38 µM], Cc1ccc(SCc2[nH]nc3c2C(c2ccc(C)o2)C(C#N)=C(N)O3)cc1 (centres undefined) -18.9%, COc1ccccc1C1/C(=C(/O)c2ccc(OC(C)C)cc2)C(=O)C(=O)N1c1cc(C)on1 (centres undefined) 27.8%, Cn1c2c(c(=O)n(C)c1=O)C(NC(=O)C(C)(C)C)(C(F)(F)F)C(=O)N2 (centres undefined) -2.4%, CCOc1ccc(C2C(C(=O)c3ccc(C)o3)=C(O)C(=O)N2CCN2CCOCC2)cc1OC (centres undefined) 4.63%, CCc1ccc(NC(=O)CSC2=C(C#N)C(c3ccc4c(c3)OCO4)CC(=O)N2)cc1 (centres undefined) -5.09%, COCc1cc(C)nc(SCC(=O)Nc2ccc(C)c(C)c2)c1C#N 3.23%, Cc1ccc(Oc2nc3c(c(=O)n(Cc4ccccc4F)c(=O)n3C)n2C)cc1 11.5%, CC(C)(C)OC(=O)N1CC=C2C(C#N)=C(N)C(C#N)(C#N)[C@H](c3cccnc3)[C@H]2C1 4.36%, CCC(c1c(C)n(C)n(-c2ccccc2)c1=O)c1c(C)n(C)n(-c2ccccc2)c1=O 9.43%, C=C(Br)CN1CCN(CC(=C)Br)CC1 -10.3%, CC(C)(C)c1ccc(O)c(N)c1 -5.9%, Oc1ccc(Br)cc1CNn1cnnc1 9.44%, CCn1cc(C(=O)NCc2ccccn2)c(=O)c2cc(F)c(N3CCN(C)CC3)cc21 -29.8%, Cn1c(=O)n(Cc2ccccc2)c(=O)c2c1nc(NCC1CCCO1)n2Cc1ccccc1 (centres undefined) -16.1%, N#Cc1c2c(c(-c3ccccc3)[nH]c1=O)CCCC2 10.7%, CC1(C)Cc2c(C#N)c(NCC3CCCO3)nc(-c3ccco3)c2CO1 (centres undefined) 5.63%, Cc1ccc(-c2nn3c(-c4cccc(Cl)c4)nnc3s2)cc1 -1.56%, CSc1nc(N2CCCC2)c2c(c1C#N)CC(C)(C)OC2 -19.8%, CC1(C(=O)CSc2ncn[nH]2)CCC(=O)O1 (centres undefined) 2.7%, COc1ccc(-c2nn3c(COc4ccccc4)nnc3s2)cc1OC 6.83%, COc1ccc(CCCNC(=O)CC#N)cc1OC -4.61%, CCCCOC(=O)CSc1nc(N)c(C#N)c(-c2ccc(OC)cc2)c1C#N -0.768%, Cc1cc(C)n(C(=O)CN2C(=O)CCC2=O)n1 0.324%, CC(=O)C1=C(O)C(=O)N(c2cccc(C(=O)O)c2)C1c1ccccc1F (centres undefined) 3.23%, CC(=O)c1ccc(O)c(CO)c1 -1.78%, CCCCCCCCCC(=O)N[C@@H](CN1CCOCC1)[C@@H](O)c1ccccc1 1.34% [at 38 µM], CCC(C)Nc1nc(OC)nc(N(C)C#N)n1 (centres undefined) 12.5%, CCC(=O)Nc1nc(C)c(Oc2ccccc2)c(=O)[nH]1 9.01%, COc1ccc(N(CN2C(=O)C3C4C=CC(C4)C3C2=O)C(=O)c2ccco2)cc1 (centres undefined) 12.6%, CC[C@H](C)[C@@H]1O[C@]2(CC[C@@H]1C)C[C@H]1C[C@H](CC=C(C)[C@@H](O[C@@H]3C[C@H](OC)[C@H](O[C@@H]4C[C@H](OC)[C@H](O)[C@H](C)O4)[C@H](C)O3)[C@@H](C)C=CC=C3CO[C@@H]4[C@@H](O)C(C)=C[C@@H](C(=O)O1)[C@]34O)O2 -35.3%, COC(=O)C(NC(C)=O)(Nc1ccc(Br)cn1)C(F)(F)F (centres undefined) 3.2%, CCCCN(C(=O)CCC(=O)O)C1CC(=O)N(c2ccc(OCCC)cc2)C1=O (centres undefined) -3.79%, Cn1c(=O)c2c(nc(Br)n2Cc2ccc3ccccc3c2)n(C)c1=O -13.6%
